Experimental data taken from PubChem BioAssay AID1159580 (chemical genetic matrix, 2015).
Screen size: about 5,500 compounds; about 2,000 (36%) were called active. About 18% were inconclusive and are not listed. Rule as the data show it: active = normalized growth mostly below about 0.91 (no sharp cut-off); inconclusive = no clear call, values can overlap the other calls; inactive = mostly above about 0.92. Some of the results follow.

Assay: chemical genetic growth profiling, strain panel (AID 1159580);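 also: tested at 20 µM; growth read once vehicle control cultures reached saturation at 30 °C; 1 = growth at the plate median or of vehicle wells; lower values mean less growth of the strain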
Conditions: S. cerevisiae deletion strains, growth OD

Measured: normalized growth

CC(C)(C)NCC(O)c1cc(Cl)c(N)c(Cl)c1 (centres undefined)
inactive: locus YAL013W, strain DEP1, active compounds read low 1.01 | locus YAL021C, strain ccr4, active compounds read low 0.985 | locus YAL026C, strain drs2, active compounds read low 1 | locus YAL030W, strain snc1, active compounds read low 1 | locus YBL061C, strain skt5, active compounds read low 1 | locus YBR009C, strain hhf1, active compounds read low 1 | locus YBR021W, strain FUR4, active compounds read low 1 | locus YBR023C, strain chs3, active compounds read low 1 | locus YBR171W, strain sec66, active compounds read low 1 | locus YBR229C, strain ROT2, active compounds read low 1.01 | locus YBR231C, strain swc5, active compounds read low 0.992 | locus YBR279W, strain paf1, active compounds read low 1.01 | locus YCL011C, strain gbp2, active compounds read low 1.01 | locus YCL016C, strain dcc1, active compounds read low 0.998 | locus YCL029C, strain bik1, active compounds read low 0.993 | locus YCL061C, strain MRC1, active compounds read low 1.01 | locus YCL069W, strain vba3, active compounds read low 0.992 | locus YCR088W, strain abp1, active compounds read low 0.998 | locus YDL005C, strain med2, active compounds read low 0.996 | locus YDL035C, strain GPR1, active compounds read low 1.01 | locus YDL040C, strain nat1, active compounds read low 0.988 | locus YDL074C, strain BRE1, active compounds read low 1 | locus YDL101C, strain DUN1, active compounds read low 1.01 | locus YDL134C, strain PPH21, active compounds read low 1.02 | locus YDL185W, strain tfp1, active compounds read low 1 | locus YDL192W, strain arf1, active compounds read low 1 | locus YDR001C, strain nth1, active compounds read low 0.995 | locus YDR069C, strain doa4, active compounds read low 0.989 | locus YDR101C, strain arx1, active compounds read low 0.983 | locus YDR137W, strain rgp1, active compounds read low 1 | locus YDR150W, strain NUM1, active compounds read low 1.02 | locus YDR159W, strain sac3, active compounds read low 0.978 | locus YDR162C, strain NBP2, active compounds read low 1 | locus YDR195W, strain ref2 0.961 | locus YDR297W, strain sur2, active compounds read low 1 | locus YDR318W, strain mcm21, active compounds read low 0.994 | locus YDR334W, strain swr1, active compounds read low 1 | locus YDR335W, strain msn5, active compounds read low 0.994 | locus YDR388W, active compounds read low 0.992 | locus YDR392W, strain spt3, active compounds read low 0.876 | locus YDR502C, strain sam2, active compounds read low 1.01 | locus YEL003W, strain gim4, active compounds read low 1 | locus YEL037C, strain rad23, active compounds read low 0.998 | locus YEL061C, strain CIN8 (second series), active compounds read low 1 | locus YEL061C, strain CIN8, active compounds read low 1.01 | locus YER015W, strain faa2, active compounds read low 0.999 | locus YER016W, strain bim1, active compounds read low 1 | locus YER110C, active compounds read low 0.998 | locus YER111C, strain swi4, active compounds read low 1.01 | locus YER155C, strain BEM2 (second series), active compounds read low 1.01 | locus YER155C, strain BEM2, active compounds read low 1.02 | locus YER167W, strain BCK2, active compounds read low 1.01 | locus YFR010W, strain ubp6, active compounds read low 0.994 | locus YGL078C, strain dbp3, active compounds read low 1.01 | locus YGL086W, strain mad1, active compounds read low 0.997 | locus YGL167C, strain pmr1, active compounds read low 1 | locus YGL173C, strain kem1, active compounds read low 0.996 | locus YGL227W, strain vid30, active compounds read low 1 | locus YGL240W, strain doc1, active compounds read low 0.98 | locus YGL248W, strain PDE1, active compounds read low 1 | locus YGL253W, strain hxk2, active compounds read low 0.984 | locus YGR078C, strain PAC10, active compounds read low 1.01 | locus YGR135W, strain pre9, active compounds read low 1.01 | locus YGR229C, strain SMI1, active compounds read low 1.01 | locus YGR252W, strain gcn5, active compounds read low 1.04 | locus YHR013C, strain ard1, active compounds read low 0.983 | locus YHR027C, strain rpn1, active compounds read low 0.994 | locus YHR030C, strain SLT2, active compounds read low 1.01 | locus YHR079C, strain IRE1 (second series), active compounds read low 1 | locus YHR094C, strain hxt1, active compounds read low 1 | locus YHR129C, strain ARP1, active compounds read low 1.02 | locus YHR142W, strain chs7, active compounds read low 0.997 | locus YHR200W, strain rpn10, active compounds read low 1 | locus YIL066C, strain RNR3, active compounds read low 1.01 | locus YIL073C, strain SPO22, active compounds read low 1 | locus YIL125W, strain kgd1, active compounds read low 1 | locus YIR030C, strain dcg1, active compounds read low 0.995 | locus YJL092W, strain hpr5, active compounds read low 0.997 | locus YJL095W, strain BCK1 (second series), active compounds read low 1 | locus YJL095W, strain BCK1, active compounds read low 1.01 | locus YJL115W, strain asf1, active compounds read low 1 | locus YJL129C, strain trk1, active compounds read low 0.996 | locus YJL134W, strain LCB3, active compounds read low 1.01 | locus YJL154C, strain vps35, active compounds read low 1 | locus YJL164C, strain tpk1, active compounds read low 1 | locus YJL166W, strain qcr8, active compounds read low 0.991 | locus YJL168C, strain set2, active compounds read low 0.992 | locus YJL187C, strain SWE1 (second series), active compounds read low 1.01 | locus YJL187C, strain SWE1, active compounds read low 1
